Source: PubChem (National Center for Advancing Translational Sciences (NCATS))
ERG Ets-DNA blk – ERG Ets/DNA interaction inhibition. P11308. fluorescence polarization, His-ERG Ets domain / labelled DNA. Potency, µM (highest dose often 76.9 µM), without a hit: at the highest dose FP activity, negative = inhibition, usual class: inhibitors. actives 0.028% (n = 370,000). AID 624246; active = well fitted inhibition curve with a large enough effect in the polarisation, with a control signal flat; inconclusive = small, poorly fitted or top-dose-only effect, or effect the other way, or a change in a side signal; inactive = no such curve, though single readings can be large or run the other way; the % refers to the polarisation;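 also: polarization taken with two DNA probes labelled with fluorescein and Texas red; % of control where 0% means no effect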
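His-tagged ERG Ets domain (1 uM in the protein solution; 300mM KCl, 50mM Tris-HCl, 1mM EDTA, 1mM DTT, pH 7.5) received compound, then a probe mix of 5 nM fluorescein-DNA and 100nM Texas-615-DNA. Fluorescence polarization was read for both dyes.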
TRb SRC2 PPI – inhibitors of human thyroid hormone receptor beta-SRC2 interaction | Potency, µM (titrated, usually from 106 µM), for inactives: top-dose activity change, negative = inhibition, most hits filed as inhibitors | actives 0.065% (n = 280,000) | AID 1469 | TRbeta-SRC2 peptide binding, fluorescence polarization; receptor liganded with 1 µM T3 | P10828;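 also: plate controls were bound peptide for no effect and peptide without receptor for full effect; nearly all actives have a fitted effect of over 50% in size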
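Fluorescence polarization of 20 nM Texas Red SRC2 peptide (20-aa NR interaction domain) bound to 0.6 uM human TRb ligand-binding domain, with 1 uM T3, after 5 hr at ambient temperature; inhibition seen as decreased polarization.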
TR SRC2 fluor cs – counter-screen for TRb-SRC2 inhibitors: fluorescence interference. TRb/SRC2 Texas Red total fluorescence interference. Potency, µM (top dose mostly 106 µM), for the others: top-dose fluorescence change, negative = quenching. actives 0.29% (n = 280,000); active = well fitted curve in either direction with a large enough effect; inconclusive = small, poorly fitted or top-dose-only effect; also: % is scaled to controls: 0 for no effect and ±100 for the full control effect
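Human TRb ligand-binding domain at 0.6 uM with 20 nM Texas Red SRC2 peptide in Tris buffer containing 1 uM T3 and 5% DMSO, incubated with compound 5 h at ambient temperature. Total fluorescence (555/632 nm) calculated as parallel + 2 × perpendicular.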
RECQ1 helicase – blocks DNA unwinding by human RECQ1; RECQ1 DNA unwinding, red fluorescence kinetic read; Potency, µM (series often up to 57.3 µM), without a hit: at the highest dose activity, negative = inhibition, most hits filed as inhibitors; actives 0.54% (n = 240,000);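 also: plate controls were vehicle for no effect and no enzyme for full effect; nearly all actives have a fitted effect of over 30% in size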
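RECQ1T1 50 nM; forked duplex (20 bp + 30-nt ss tails) 200 nM, ATP 2 mM final; pH 8.0, 2 mM MgCl2, 2.5 ug/ml poly(dI-dC); 15 min compound preincubation; discontinuous kinetic read over 2 h at RT.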
GoLoco inh red – blocks human Gai1 binding to RGS12 GoLoco peptide, red readout; P63096; Gai1:RGS12 GoLoco peptide FP, rhodamine, 10 min; Potency, µM (series often up to 61.6 µM), without a hit: top-dose activity, negative = inhibition, usual class: inhibitors; actives 0.44% (n = 230,000); AID 880; active = well fitted inhibition curve with a large enough effect, not every such curve was filed as active; inactive = no such curve, though single readings can be large or run the other way; also: % is scaled to controls: 0 for no effect and ±100 for the full control effect; nearly all actives have a fitted effect of over 30% in size
BLM helicase inh – inhibitors of human Bloom syndrome helicase BLM | actives 0.2% (n = 350,000) | Potency, µM (highest dose often 56.1 µM), for the others: top-dose activity change, negative = inhibition, hits mostly inhibitors | recombinant BLM DNA unwinding, fluorescence dequenching | AID 2528 | P54132;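 also: plate controls were vehicle for no effect and no enzyme for full effect; nearly all actives have a fitted effect of over 35% in size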
Target sequence (P54132 whole entry, looked up): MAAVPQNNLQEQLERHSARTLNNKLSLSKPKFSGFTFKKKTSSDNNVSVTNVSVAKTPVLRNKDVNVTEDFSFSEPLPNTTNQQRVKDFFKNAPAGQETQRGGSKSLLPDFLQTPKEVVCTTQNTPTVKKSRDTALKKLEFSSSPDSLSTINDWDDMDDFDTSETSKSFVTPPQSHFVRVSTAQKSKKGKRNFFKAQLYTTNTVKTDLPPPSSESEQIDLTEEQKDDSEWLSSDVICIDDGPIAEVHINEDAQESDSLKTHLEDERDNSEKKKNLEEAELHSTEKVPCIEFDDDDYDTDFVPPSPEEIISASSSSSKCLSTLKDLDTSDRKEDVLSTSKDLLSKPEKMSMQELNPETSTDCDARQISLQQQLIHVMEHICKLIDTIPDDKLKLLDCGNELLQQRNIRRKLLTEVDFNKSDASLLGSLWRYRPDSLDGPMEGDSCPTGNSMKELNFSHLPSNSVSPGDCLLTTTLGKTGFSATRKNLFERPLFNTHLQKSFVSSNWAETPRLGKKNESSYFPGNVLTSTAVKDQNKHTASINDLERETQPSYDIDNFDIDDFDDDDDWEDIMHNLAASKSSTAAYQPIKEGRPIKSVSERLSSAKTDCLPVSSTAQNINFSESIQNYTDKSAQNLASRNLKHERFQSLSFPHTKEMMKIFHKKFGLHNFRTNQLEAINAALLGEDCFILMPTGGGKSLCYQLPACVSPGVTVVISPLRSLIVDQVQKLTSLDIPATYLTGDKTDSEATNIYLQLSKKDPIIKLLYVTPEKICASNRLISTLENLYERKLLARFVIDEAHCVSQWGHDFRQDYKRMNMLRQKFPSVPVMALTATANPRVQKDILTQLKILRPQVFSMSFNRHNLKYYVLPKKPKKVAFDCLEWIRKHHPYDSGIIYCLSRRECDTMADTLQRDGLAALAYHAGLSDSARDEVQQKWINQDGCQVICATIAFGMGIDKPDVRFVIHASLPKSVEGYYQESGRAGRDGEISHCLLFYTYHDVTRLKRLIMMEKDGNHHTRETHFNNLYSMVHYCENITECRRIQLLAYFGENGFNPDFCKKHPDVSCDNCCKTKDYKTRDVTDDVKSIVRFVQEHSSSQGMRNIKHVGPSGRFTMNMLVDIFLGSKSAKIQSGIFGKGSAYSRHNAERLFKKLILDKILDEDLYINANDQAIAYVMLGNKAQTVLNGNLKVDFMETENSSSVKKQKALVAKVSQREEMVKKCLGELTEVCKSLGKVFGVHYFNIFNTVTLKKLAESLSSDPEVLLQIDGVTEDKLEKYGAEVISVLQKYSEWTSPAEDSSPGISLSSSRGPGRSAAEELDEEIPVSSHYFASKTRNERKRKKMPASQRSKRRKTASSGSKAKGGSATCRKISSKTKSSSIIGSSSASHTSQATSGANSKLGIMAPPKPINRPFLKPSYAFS
Active calls of the source: *; i = inactive; ? = inconclusive; · = not tested or not shown; ! = not active in a repeat; [ ] = remark or other dose. In the library only some 0.71% were active in any assay of this set; here they are far more common. Unless noted, calls follow the shape of the dose curve; as a rule, active = well fitted curve in the direction sought with a large enough effect; inconclusive = small, poorly fitted or top-dose-only effect, or another doubt; inactive = no such curve, though single readings can be large; an effect the other way counts as inactive or inconclusive. Potency is read from the fitted curve at half-maximal effect.

SMILES	ERG Ets-DNA blk	TRb SRC2 PPI	TR SRC2 fluor cs	RECQ1 helicase	GoLoco inh red	BLM helicase inh
[N-]=C=C1C(=S)NC(=O)[C@H]([n+]2ccccc2)[C@H]1c1ccc(Cl)cc1	-21%	9%	-25%	32µM*	-30%	3%
C/C(N)=C(/C#N)C(=O)CSc1nnnn1-c1ccc(C)cc1	-2%	5%	2%	20µM*	15%	-7%
CC(=O)OCCCCCCCCCCC[N+]1(C)CCCCC1	6%	0%	0%	-6%	11%	-6%
CC(C)(C)C1CCC2(CC1)C(C#N)=C(SCC(=O)Nc1ccccc1)NC(=O)C2C#N (configuration not stated)	-3%	-14%	-2%	13%	5%	-18%
CC(=O)Nc1nc(CC(C)C)cc(-c2ccco2)c1C#N	-11%	-9%	-2%	i	2.8µM*	-1%
O=C(Nc1ccc(O)cc1)C1CC=CCC1 (configuration not stated)	?	-24%	8%	-17%	25µM*	2%
Cc1cc(C)cc(NC(=O)CN(C)S(=O)(=O)c2ccc3[nH]c4c(c3c2)CCCC4)c1	6%	4%	1%	·	·	-11%
O=c1c(O[C@@H]2O[C@H](CO)[C@H](O)[C@H](O)[C@H]2O)c(-c2ccc(O)c(O)c2)oc2cc(O)cc(O)c12	·	12%	-16%	-10%	23%	-1%
COc1ccc(C(=O)Nc2ccc(N3CCOCC3)c(C(F)(F)F)c2)cc1OC	6%	-6%	11µM*[quencher]	·	·	-4%
COc1cc(O)c2c(O)c3c(c4c2c1[C@@]1(C4)C(C)=CCCC1(C)C)[C@H](O)[C@@]1(O)CC(=O)C(C(N)=O)=C(O)[C@]1(O)C3=O	·	·	·	·	3%[14.2 µM]	·
CC(=O)Nc1ccc(-c2csc(NC(=O)C3CC(=O)N(c4ccc5c(c4)OCCO5)C3)n2)cc1 (configuration not stated)	22µM*	-1%	-3%	-12%	9%	-6%
Cc1cc(C(=O)CSc2nnc(-c3ccccc3)o2)c(C)n1CC1COc2ccccc2O1 (configuration not stated)	-1%	-4%	-3%	-9%	11%	-1%
CCC(C)NC(=O)Nc1ccc(Br)cc1 (configuration not stated)	15%	1%	0%	0%	-3%	1%
c1ccc2[nH]c(SN3CCOCC3)nc2c1	·	-19%	2%	i	8.9µM*	0%
CCOC(=O)N1CCN(Cc2nc3cc(NC(=O)c4ccccc4[N+](=O)[O-])ccc3n2C(C)C)CC1	2%	?	8.9µM*[quencher]	·	·	-1%
CCc1nn(CC(=O)NCc2ccco2)c(=O)c2cc3c(OC)cccc3n12	1%	6%	-18%	·	·	-8%
Nc1cc2c3c(cccc3c1)C(=O)N(CCN1CCCC1)C2=O	-7%	-6%	-3%	?	-20%	118%
O=C1CC(NC(=O)C(F)(F)F)=NN1c1ccccc1	-4%	-8%	0%	-1%	8%	0%
